The source made the active and inactive calls. How the source made its calls: active means hit-call score of the fitted dose curve at least 0.9, where 1 is the maximum; inactive means score below 0.9.
Assays:
[1] = APR_HepG2_CellLoss_72hr: Apredica 72-hour HepG2 Assay for Cell Loss (AID 2282915); conditions: high-content imaging
Outline: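 HepG2 cells exposed 72 h to compound at 0.39–200 uM (10 concentrations, duplicate) in 0.5% DMSO. Fixed with 3.7% formaldehyde and Hoechst 33342-stained. Imaged at 20x; nuclear count gives cell number, fitted bidirectionally versus DMSO.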

[2] = APR_HepG2_P-H2AX_72hr: Apredica 72-hour HepG2 Assay for H2AX Phosphorylation (AID 2282916); conditions: imaging, actives raise or lower the signal;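 further: phospho-histone H2A.x immunostain intensity per cell marking DNA damage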
Outline: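 HepG2 cells treated 72 h at 0.39–200 uM, 0.5% DMSO final, duplicates. Formaldehyde-fixed, Triton-permeabilised, immunostained for phospho-H2A.x with Hoechst; fluorescence imaged at 20x, bidirectional fit versus DMSO.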

[3] = APR_HepG2_MitoMembPot_72hr: Apredica 72-hour HepG2 Assay for Mitochondrial Membrane Potential (AID 2282917); conditions: imaging, actives raise or lower the signal
Outline: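 HepG2 cells dosed 72 hr with compound at 0.39–200 uM in duplicate, 0.5% v/v DMSO final. Mitochondria stained with 250 nM MitoTracker Red CMXRos for 30 min before formaldehyde fixation, imaged by high-content fluorescence; bidirectional fit versus DMSO.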

[4] = APR_HepG2_MitoticArrest_72hr: Apredica 72-hour HepG2 Assay for Mitotic Arrest (AID 2282918); conditions: high-content imaging, actives raise or lower the signal
Outline: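 Mitotic arrest in HepG2 is scored from phospho-histone H3 staining after 72 hr dosing across 0.39–200 uM, with DMSO at 0.5% v/v. Nuclei are identified by Hoechst 33342 and fluorescence intensity is quantified per cell.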

[5] = APR_HepG2_MicrotubuleCSK_72hr: Apredica 72-hour HepG2 Assay for Microtubule CSK Stabilty (AID 2282919); conditions: HepG2 microtubule cytoskeleton, high-content imaging, actives raise or lower the signal
Outline: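 HepG2 cells were exposed 72 hr to compound at 0.39–200 uM in duplicate (0.5% DMSO final), then fixed and permeabilized. Alpha-tubulin immunofluorescence was imaged by high-content microscopy, with bidirectional fitting against DMSO and taxol as positive control.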

[6] = APR_HepG2_P-H2AX_24hr: Apredica 24-hour HepG2 Assay for H2AX Phosphorylation (AID 2282920); conditions: high-content imaging, actives raise or lower the signal
Outline: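 Signal comes from a FITC-labeled secondary detecting phospho-histone H2A.x in fixed HepG2 cells, quantified by automated imaging at 20x. Dosing ran 24 hr across 0.39–200 uM with 0.5% v/v DMSO.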

[7] = APR_HepG2_StressKinase_72hr: Apredica 72-hour HepG2 Assay for Stress Kinase (AID 2282921); conditions: HepG2 stress kinase (phospho-c-Jun) imaging, actives raise or lower the signal
Outline: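 HepG2 cells treated 72 hr with 0.39–200 uM compound, 0.5% v/v DMSO, duplicate wells. After formaldehyde fixation and Triton permeabilization, stained with anti-phospho-c-Jun (1:500) and Cy3 secondary, imaged at 20x. Fitted in both directions against DMSO.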

[8] = APR_HepG2_StressKinase_24hr: Apredica 24-hour HepG2 Assay for Stress Kinase (AID 2282922); conditions: HepG2 stress kinase (phospho-c-Jun) imaging, actives raise or lower the signal
Outline: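 HepG2 cells exposed 24 h to 0.39–200 uM compound in duplicate (0.5% v/v DMSO final). Cells fixed in 3.7% formaldehyde, permeabilized and immunostained for phospho-c-Jun; read by high-content fluorescence imaging, fitted bidirectionally against DMSO.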

[9] = APR_HepG2_p53Act_72hr: Apredica 72-hour HepG2 Assay for p53 Activation (AID 2282923); conditions: high-content imaging, actives raise or lower the signal;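 further: average cellular p53 protein immunofluorescence intensity in HepG2 cells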
Outline: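 HepG2 cells exposed 72 h to 0.39–200 uM in 0.5% DMSO, duplicates. Fixed, permeabilized cells immunostained for p53 (Cy5) with Hoechst; imaged at 20x, fluorescence analyzed bidirectionally against DMSO.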

[10] = APR_HepG2_MitoMass_72hr: Apredica 72-hour HepG2 Assay for Mitochondrial Mass (AID 2282924); conditions: high-content imaging, actives raise or lower the signal;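 further: MitoTracker Red CMXRos stain intensity per cell imaged as mitochondrial mass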
Outline: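 HepG2 cells dosed 72 hr at 0.39–200 uM (0.5% DMSO), in duplicate. MitoTracker Red CMXRos 250 nM loaded 30 min before formaldehyde fixation; high-content fluorescence imaging, bidirectional fit versus DMSO.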

[11] = ATG_CRE_CIS: Attagene CIS-FACTORIAL HepG2 Assay for human cAMP Responsive Element (CRE) binding protein 3 (AID 2282926); conditions: HepG2 CRE cis-reporter, Attagene multiplexed mRNA; actives raise or lower the signal
Outline: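 We dosed HepG2 cells bearing multiple cis-promoter reporter units for 24 h and measured reporter mRNA by RT-PCR with capillary electrophoresis detection. Bidirectional concentration-response fitting used DMSO as negative control.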

[12] = target: CCAAT/enhancer-binding protein beta (Homo sapiens) (UniProt P17676); experiment: ATG_C_EBP_CIS: Attagene CIS-FACTORIAL HepG2 Assay for human CCAAT/Enhancer Binding Protein (C/EBP) beta (AID 2282927); conditions: HepG2 Attagene cis-factorial transcription factor reporter; actives raise or lower the signal
Outline: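 HepG2 transiently transfected with multiplexed reporter units under cis-regulatory promoters reporting endogenous C/EBPb activity. After 24 h exposure, reporter mRNA assayed by RT-PCR, fluorescent labelling, HpaI digestion and capillary electrophoresis; bidirectional fitting versus DMSO.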

[13] = ATG_DR4_LXR_CIS: Attagene CIS-FACTORIAL HepG2 Assay for human Liver X Receptor (LXR), DR4 submotif (AID 2282929); conditions: HepG2 Attagene DR4 cis-reporter, mRNA transcription; actives raise or lower the signal
Outline: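 The endpoint is DR4-element-driven reporter transcripts after 24 h chemical exposure of transfected HepG2 cells. These were measured via RT-PCR and capillary electrophoresis, and gain or loss of signal was fitted relative to DMSO controls.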

[14] = target: Aryl hydrocarbon receptor (Homo sapiens) (UniProt P35869); experiment: ATG_Ahr_CIS: Attagene CIS-FACTORIAL HepG2 Assay for human Aryl Hydrocarbon Receptor (Ahr) (AID 2282930); conditions: HepG2 AhR cis-factorial reporter transcription; actives raise or lower the signal
Outline: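 HepG2 cells transiently transfected with cis-element-driven multiplexed reporter units; endogenous AhR activity read as reporter mRNA 24 h after dosing, via RT-PCR, 6-FAM labelling, HpaI digestion and capillary electrophoresis. Bidirectional fit relative to DMSO.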

[15] = ATG_AP_1_CIS: Attagene CIS-FACTORIAL HepG2 Assay for human Activator Protein 1 (AP-1) (AID 2282931); conditions: HepG2 Attagene cis-factorial AP-1 reporter mRNA; actives raise or lower the signal
Outline: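 Readout is reporter transcript level from endogenous transcription factor activity, quantified by RT-PCR with fluorescent primer extension and capillary electrophoresis. Transiently transfected HepG2 cells, 24 h exposure. Curves fitted both directions versus DMSO.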

[16] = ATG_AP_2_CIS: Attagene CIS-FACTORIAL HepG2 Assay for human Activator Protein 2 (AP-2) (AID 2282932); conditions: HepG2 AP-2 cis-reporter, Attagene transcription factor profiling; actives raise or lower the signal
Outline: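 HepG2 cells transiently transfected with cis-element reporter units and exposed for 24 h. Reporter mRNA measured by RT-PCR, FAM labelling, HpaI digestion and capillary electrophoresis. Changes in either direction fitted relative to DMSO.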

[17] = ATG_BRE_CIS: Attagene CIS-FACTORIAL HepG2 Assay for human Bone Morphogenetic Protein (BMP) Response Element (BRE) (AID 2282933); conditions: HepG2 BMP response element reporter, Attagene transcription factor profiling; actives raise or lower the signal
Outline: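 Gain- or loss-of-signal was derived by bidirectional fitting against DMSO controls. The signal came from reporter mRNA, measured by RT-PCR and capillary electrophoresis, in HepG2 cells transiently carrying multiple reporter units and dosed for 24 h.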

[18] = target: Retinoic acid receptor alpha (Homo sapiens) (UniProt P10276); experiment: ATG_DR5_RAR_CIS: Attagene CIS-FACTORIAL HepG2 Assay for human Retinoic Acid Receptor Alpha (RARE), DR5 submotif (AID 2282934); conditions: HepG2 Attagene cis-factorial RARE DR5 reporter, mRNA; actives raise or lower the signal
Outline: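 HepG2 cells transiently transfected with multiplexed reporter units; DR5 cis-element drives reporter through endogenous transcription factors. After 24 h dosing, reporter mRNA quantified by RT-PCR, fluorescent labeling, HpaI digestion and capillary electrophoresis; bidirectional fitting versus DMSO.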

[19] = APR_HepG2_NuclearSize_72hr: Apredica 72-hour HepG2 Assay for Nuclear Size (AID 2282925); conditions: high-content imaging, actives raise or lower the signal
Outline: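 HepG2 cells dosed 72 h at 0.39–200 uM (10 concentrations, duplicate) in 0.5% v/v DMSO final. Fixed, Hoechst 33342-stained nuclei imaged; nuclear diameter measured by automated image analysis. Bidirectional fit versus DMSO.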

[20] = ATG_CMV_CIS: Attagene CIS-FACTORIAL HepG2 Assay for human CMV (Internal Marker) (AID 2282928); conditions: HepG2 CMV promoter reporter, transcription factor profiling; actives raise or lower the signal;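 further: endpoint acts as a background internal control marker rather than a target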
Outline: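 HepG2 cells transiently transfected with multiple cis-regulated reporter units; 24 h compound exposure. Reporter mRNA quantified by RT-PCR, 6-FAM primer-extension labeling, HpaI digestion and capillary electrophoresis; bidirectional fitting against DMSO baseline.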

Measured: AC50

CCAAT/enhancer-binding protein beta (Homo sapiens), sequence (P17676 whole entry, looked up): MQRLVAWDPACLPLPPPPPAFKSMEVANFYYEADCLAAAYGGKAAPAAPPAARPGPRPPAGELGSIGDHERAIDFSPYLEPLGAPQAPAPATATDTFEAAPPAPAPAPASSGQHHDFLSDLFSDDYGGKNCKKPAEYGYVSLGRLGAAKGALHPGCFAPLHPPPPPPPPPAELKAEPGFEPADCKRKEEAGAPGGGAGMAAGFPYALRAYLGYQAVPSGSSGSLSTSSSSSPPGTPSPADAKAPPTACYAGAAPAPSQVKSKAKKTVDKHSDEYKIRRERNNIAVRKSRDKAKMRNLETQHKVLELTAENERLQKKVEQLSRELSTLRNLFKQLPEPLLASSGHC
Retinoic acid receptor alpha (Homo sapiens), sequence (P10276 whole entry, looked up): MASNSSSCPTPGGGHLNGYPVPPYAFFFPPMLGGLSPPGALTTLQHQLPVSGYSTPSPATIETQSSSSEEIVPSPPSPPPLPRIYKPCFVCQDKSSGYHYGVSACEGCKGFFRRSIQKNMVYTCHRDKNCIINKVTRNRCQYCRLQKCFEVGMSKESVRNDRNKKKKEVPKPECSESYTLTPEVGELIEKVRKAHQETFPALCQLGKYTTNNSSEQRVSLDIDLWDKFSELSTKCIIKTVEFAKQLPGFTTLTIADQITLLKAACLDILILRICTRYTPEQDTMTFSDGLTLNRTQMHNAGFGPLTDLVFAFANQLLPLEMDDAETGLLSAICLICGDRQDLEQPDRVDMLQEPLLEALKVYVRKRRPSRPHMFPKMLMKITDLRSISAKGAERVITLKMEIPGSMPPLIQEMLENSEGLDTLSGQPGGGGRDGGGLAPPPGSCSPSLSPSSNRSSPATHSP
Aryl hydrocarbon receptor (Homo sapiens), sequence (P35869 whole entry, looked up): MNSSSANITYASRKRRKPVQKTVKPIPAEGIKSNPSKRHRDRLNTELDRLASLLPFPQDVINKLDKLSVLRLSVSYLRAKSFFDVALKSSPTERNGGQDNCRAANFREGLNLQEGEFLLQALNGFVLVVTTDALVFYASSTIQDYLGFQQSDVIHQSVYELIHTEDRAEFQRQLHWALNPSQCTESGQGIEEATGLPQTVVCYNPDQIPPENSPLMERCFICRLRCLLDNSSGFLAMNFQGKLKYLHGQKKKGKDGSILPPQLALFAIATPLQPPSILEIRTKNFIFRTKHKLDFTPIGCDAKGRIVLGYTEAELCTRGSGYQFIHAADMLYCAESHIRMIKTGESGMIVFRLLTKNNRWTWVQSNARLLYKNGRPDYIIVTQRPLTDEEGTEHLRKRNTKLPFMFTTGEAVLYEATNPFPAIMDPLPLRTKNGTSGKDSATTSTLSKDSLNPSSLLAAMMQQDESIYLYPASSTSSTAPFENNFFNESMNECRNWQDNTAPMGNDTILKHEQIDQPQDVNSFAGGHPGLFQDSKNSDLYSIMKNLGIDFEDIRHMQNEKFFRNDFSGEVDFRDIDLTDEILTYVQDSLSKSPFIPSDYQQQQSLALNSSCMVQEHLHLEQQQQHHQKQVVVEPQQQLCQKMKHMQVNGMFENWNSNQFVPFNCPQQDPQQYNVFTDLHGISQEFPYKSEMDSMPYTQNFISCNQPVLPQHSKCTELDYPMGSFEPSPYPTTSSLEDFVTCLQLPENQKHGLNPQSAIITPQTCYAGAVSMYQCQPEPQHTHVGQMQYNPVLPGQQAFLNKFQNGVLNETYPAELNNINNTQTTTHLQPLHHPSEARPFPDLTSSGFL

CCCCCCCCCCCCN1CCCC1=O
active: [1] 72.4 µM | [2] 58.6 µM | [4] 62.4 µM | [5] 53.3 µM | [6] 67.2 µM | [7] 67.5 µM | [9] 61.3 µM | [10] 109 µM
not listed: [19] | [20]
inactive: all other assays above

CC(C)(C)CC(C)(C)c1ccc(O)c(-n2nc3ccccc3n2)c1
active: [1] 65.5 µM | [2] 61.7 µM | [4] 35.6 µM | [5] 47.9 µM | [6] 78.4 µM | [9] 19 µM | [10] 42.8 µM | [19] 80.4 µM | [15] 58.3 µM
not listed: [20]
inactive: all other assays above

CN(C)C=O
not listed: [10]
inactive: all other assays above

Source: PubChem BioAssay (EPA / NIEHS)
